We go through 31 molecules from the supplement of paper PMC13380429.

The subject of assay [1] is Vero E6 infected with SARS-CoV-2. Put plainly: morphology score (similarity to uninfected cells); higher = more like uninfected cells. The note with it: 24 h.
For assay [2] the test system is unchanged. Put plainly: SARS-CoV-2 infection rate relative to infected DMSO; higher = more infection, active = 60 or less. As to conditions: 24 h.

In the case of `Cc1ccccc1-n1c(Cn2nc(-c3cccc(O)c3)c3c(N)ncnc32)nc2cccc(C)c2c1=O` (10 µM), in assay [1], the morphology score was found to be 0.0603. Also, the SARS-CoV-2 infection rate in assay [2] is 126% (inactive).

`OC(c1ccccc1)(c1ccccc1)C12CC[N+](CCOCc3ccccc3)(CC1)CC2` [umeclidinium] (10 µM) came in with a morphology score in assay [1] of 0.162. In addition, the SARS-CoV-2 infection rate in assay [2] was 101% (inactive).

Take `CN1CCN2c3c(cccc31)[C@@H]1CN(CCCC(=O)c3ccc(F)cc3)CC[C@@H]12` [lumateperone] (10 µM): the morphology score in assay [1] came to 0.348. In assay [2], the SARS-CoV-2 infection rate is 86% (inactive).

For the molecule `C[C@H](NC(=O)CNC(=O)c1cccc(Cl)c1)c1ccccc1` (10 µM), the morphology score in assay [1] was 0.0656. Further, in assay [2], the SARS-CoV-2 infection rate is 102% (inactive).

Turning to `COc1ccc(S(=O)(=O)N2CCC[C@H]2C(=O)Nc2cc(C)cc(C)c2)cc1` (10 µM), the morphology score in assay [1] is -0.0886. The SARS-CoV-2 infection rate in assay [2] is 113% (inactive).

In assay [1], `CCC(C)C(C(=O)OCC[N+](C)(CC)CC)c1ccccc1` (configuration not stated) [valethamate] (10 µM) displayed a morphology score of 0.0952. The SARS-CoV-2 infection rate in assay [2] was 95% (inactive).

`CCN(CC)CCOCCOC(=O)C(CC)(CC)c1ccccc1` [oxelaidin] (10 µM) showed a morphology score in assay [1] of 0.423. Moreover, the SARS-CoV-2 infection rate in assay [2] was 73.5% (inactive).

Consider `Cc1c(CN(C)C(=O)/C=C/c2cnc3c(c2)CCC(=O)N3)oc2ccccc12` (10 µM), for which, in assay [1], the morphology score is 0.182. Moreover, in assay [2], the SARS-CoV-2 infection rate is 94% (inactive).

As for `NC(=O)c1cnc2[nH]ccc2c1N[C@@H]1[C@@H]2CC3C[C@H]1C[C@@](O)(C3)C2` (10 µM), the morphology score in assay [1] was 0.174. The SARS-CoV-2 infection rate in assay [2] is 106% (inactive).

For `Cc1ccc(NC2=NCCN2)c(Cl)c1` [tolonidine] (10 µM), the morphology score in assay [1] is -0.0217. Further, the SARS-CoV-2 infection rate in assay [2] was 98.5% (inactive).

Consider `COc1cccc(-n2nc(C(=O)O)cc2-c2ccc(C3CCCCC3)c(Cl)c2)c1` (10 µM), for which, in assay [1], the morphology score amounted to 0.0895. Also, the SARS-CoV-2 infection rate in assay [2] was 102% (inactive).

With `Cc1cc(CC(=O)O)n(C)c1C(=O)c1ccc(Cl)cc1` [zomepirac] (10 µM), the morphology score in assay [1] came to 0.117. Also, the SARS-CoV-2 infection rate in assay [2] was 104% (inactive).

In assay [1], `Oc1ccc(-c2c(-c3ccccc3)nn3c(C(F)(F)F)cc(C(F)(F)F)nc23)cc1` (10 µM) came in with a morphology score of 0.0465. Also, the SARS-CoV-2 infection rate in assay [2] is 104% (inactive).

Regarding `O=C1NC(=O)c2c1c(-c1ccccc1)cc1[nH]c3ccc(O)cc3c21` (0.833333 µM), in assay [1], the morphology score was 0.685. The SARS-CoV-2 infection rate in assay [2] was 93.5% (inactive).

`NS(=O)(=O)NCc1csc2ccccc12` (10 µM) registered a morphology score in assay [1] of 0.212. For the same molecule, the SARS-CoV-2 infection rate in assay [2] is 87.5% (inactive).

In turn, `Nc1nc(O)c2nc(Br)n([C@@H]3O[C@@H]4COP(=O)(O)O[C@H]4[C@H]3O)c2n1` [8-bromo-cGMP] (10 µM) yielded a morphology score in assay [1] of 0.0521. Besides, the SARS-CoV-2 infection rate in assay [2] is 97% (inactive).

Take `O=C(/C=C/c1cccc(S(=O)(=O)Nc2ccccc2)c1)NO` [belinostat] (10 µM): the morphology score in assay [1] stood at 0.0182. The SARS-CoV-2 infection rate in assay [2] was 97.5% (inactive).

In the case of `CN1CCC(=C2c3ccccc3Sc3ccccc32)CC1` [pimethixene] (10 µM), the morphology score in assay [1] was 0.373. Further, the SARS-CoV-2 infection rate in assay [2] was 85.5% (inactive).

`Cc1ccccc1C(c1ccccc1C)N1C2CCC1CC(O)(c1ccccc1)C2` (configuration not stated) (10 µM) registered a morphology score in assay [1] of 0.307. Further, the SARS-CoV-2 infection rate in assay [2] was 85% (inactive).

As for `Clc1cccc(-c2nnnn2Cc2cccnc2)c1Cl` (10 µM), the morphology score in assay [1] amounted to 0.0426. Also, in assay [2], the SARS-CoV-2 infection rate was 99.5% (inactive).

`CC(=O)Oc1ccccc1C(=O)Oc1cccc(CO[N+](=O)[O-])c1` (10 µM) registered a morphology score in assay [1] of 0.178. In addition, the SARS-CoV-2 infection rate in assay [2] was 101% (inactive).

As for `Sc1nc2ccccc2s1` [benzo[d]thiazole-2(3H)-thione] (10 µM), in assay [1], the morphology score came out at 0.0522. Further, the SARS-CoV-2 infection rate in assay [2] was 104% (inactive).

Take `CCCNC(=O)NS(=O)(=O)c1ccc(Cl)cc1` [chlorpropamide] (10 µM): the morphology score in assay [1] was 0.266. In addition, the SARS-CoV-2 infection rate in assay [2] was 79.5% (inactive).

For `CC(C)c1cc(CNc2nc(Nc3cc(C4CC4)[nH]n3)cc(N3CCN(C)CC3)n2)on1` (10 µM), in assay [1], the morphology score is -0.0949. In addition, in assay [2], the SARS-CoV-2 infection rate is 112% (inactive).

For the molecule `COc1cc(-c2ncn(/C=C\C(=O)OC(C)C)n2)cc(C(F)(F)F)c1` (10 µM), the morphology score in assay [1] was -0.358. The SARS-CoV-2 infection rate in assay [2] was 114% (inactive).

For `CCCCCCCCCCCCCCCCO` [1-hexadecanol] (10 µM), the morphology score in assay [1] was -0.278. Moreover, in assay [2], the SARS-CoV-2 infection rate is 110% (inactive).

As to `O=P(O)(O)C(O)(Cc1cnc2ccccn12)P(=O)(O)O` [minodronic-acid] (10 µM), the morphology score in assay [1] is -0.0261. Also, the SARS-CoV-2 infection rate in assay [2] is 108% (inactive).

Take `Cc1cccc(/C=C/c2ccccc2)n1` (10 µM): the morphology score in assay [1] was found to be 0.0753. For the same molecule, in assay [2], the SARS-CoV-2 infection rate is 98% (inactive).

In turn, `Cc1nn(C)c2c1C(c1cccc(Cl)c1)=NCCN2` [zometapine] (10 µM) gave a morphology score in assay [1] of 0.136. For the same molecule, the SARS-CoV-2 infection rate in assay [2] was 104% (inactive).

With `COc1cccc(C=NCCN=Cc2cccc(OC)c2[O-])c1[O-].[Cl-].[Mn+3]` (10 µM), in assay [1], the morphology score is -0.0731. Further, the SARS-CoV-2 infection rate in assay [2] was 95% (inactive).

Turning to `O=C(NC1CCN(CCc2c[nH]c3ccccc23)CC1)c1ccccc1` [indoramin] (10 µM), the morphology score in assay [1] was 0.105. Further, the SARS-CoV-2 infection rate in assay [2] is 102% (inactive).
